According to PubChem BioAssay (NCATS):
A number with no mark means an inactive call. The rule behind the calls is not given here.

tested on: HIV-1 nucleocapsid protein NCp7 (binding to TG oligonucleotide); assay: HIV Nucleocapsid (AID 346); details: HIV-1 NC / fluorescein-TGTGTGTG probe, fluorescence polarization;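 note: potency is for inhibitors that block NC binding and lower polarization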
How it was run: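 Inhibition of nucleocapsid binding to single-stranded 5'-TGTGTGTG probe (10 nM) was measured by fluorescence polarization after 1 hr at room temperature with 100 nM protein under high-salt, zinc-containing, reducing conditions.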
Potency is the fitted concentration of half-maximal effect.

SMILES | Potency [µM]
c1cn(-c2ccnc(-c3ccc4c(c3)OCO4)n2)cn1 | > 20
Cn1cccc1C(=O)N1CCC2(CC1)CN(c1ccccn1)C2 | > 20
COc1cccc(Nc2ncc3nc(C)c(=O)n(CCC#N)c3n2)c1 | > 20
c1csc(CNc2ncncc2-c2ccc3c(c2)OCO3)c1 | > 20
O=C(c1cccc(F)c1)N1CCC2(CCN(Cc3cc(C(F)(F)F)cc(C(F)(F)F)c3)CC2)CC1 | > 20
FC(F)(F)c1ccccc1-c1nccc(N2CCNCC2)n1 | > 20
N#CCCn1c(=O)cnc2cnc(Oc3ccccc3)nc21 | > 20
COC(=O)N1CCC2(CCCN(c3ccccn3)C2)CC1 | > 20
CN(C)C(=O)c1ccc(-c2ccc3ncnc(N4CCOCC4)c3c2)cc1 | > 20
O=C(c1ccncc1)N1CCC2(CCCN(c3ncccn3)C2)CC1 | > 20
Cc1cccc(CNc2nc(-c3ccoc3)nc3ccccc23)c1 | > 20
COc1ccc(-c2nc3cnc(N(C)C)nc3n(C3CC3)c2=O)cc1 | > 20
COc1ccccc1-c1nccc(Nc2ccc(F)cc2)n1 | > 20
CNc1ccnc(-c2cccc(NS(C)(=O)=O)c2)n1 | > 20
COCCn1c(=O)cnc2cnc(N3CCOCC3)nc21 | > 20
O=C(Oc1ccccc1)N1CCC2(CC1)CCN(c1ncccn1)CC2 | > 20
COCCNc1nc(-c2ccccc2C(F)(F)F)nc2ccccc12 | > 20
COCCn1c(=O)c(C)nc2cnc(N(C)C)nc21 | > 20
CN(C)c1ncnc2ccc(-c3ccoc3)cc12 | > 20
COc1ccccc1-c1nccc(NCc2cccc(C)c2)n1 | > 20
COc1cccc(-c2cc(NCc3cccnc3)ncn2)c1 | > 20
COC(=O)N1CCC2(CCCN(C(=O)Nc3ccc(OC)cc3)C2)CC1 | > 20
Cc1noc(C)c1-c1ccc2ncnc(NC3CC3)c2c1 | > 20
COc1ccc(C(=O)N2CCC[C@@]3(CCN(C(=O)Nc4ccccc4)C3)C2)cc1 | > 20
